Reference: PubChem BioAssay AID1159580 (chemical genetic matrix, 2015)
Where “and” joins values, the source holds several entries; their conditions need not be identical. Equal entries are not always repeated. The campaign covered roughly 5,500 compounds. About 2,000 (36%) were called active. Not shown: some 18% with an inconclusive outcome. Rule as the data show it: active = normalized growth mostly below about 0.91 (no sharp cut-off); inconclusive = no clear call, values can overlap the other calls; inactive = mostly above about 0.92. This is one part of the list.

Experiment: chemical genetic growth profiling, strain panel (AID 1159580);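 also: tested at 20 µM; growth read once vehicle control cultures reached saturation at 30 °C; 1 = growth at the plate median or of vehicle wells; lower values mean less growth of the strain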
Conditions: S. cerevisiae deletion strains, growth OD

Measured: normalized growth

CC(=O)O[C@H]1CC[C@@]2(C)C(=CCC3C2CC[C@@]2(C)C3CC[C@@H]2C(C)CCCC(C)C)C1 (stereo partly drawn)
inactive: locus YAL021C, strain ccr4, active compounds read low 1 | locus YAL026C, strain drs2, active compounds read low 1 | locus YAL030W, strain snc1, active compounds read low 0.985 | locus YBL061C, strain skt5, active compounds read low 0.994 | locus YBR009C, strain hhf1, active compounds read low 0.994 | locus YBR021W, strain FUR4, active compounds read low 0.996 | locus YBR023C, strain chs3, active compounds read low 0.998 | locus YBR171W, strain sec66, active compounds read low 0.976 | locus YBR229C, strain ROT2, active compounds read low 1.01 | locus YBR231C, strain swc5, active compounds read low 0.988 | locus YBR279W, strain paf1, active compounds read low 0.997 | locus YCL011C, strain gbp2, active compounds read low 0.992 | locus YCL016C, strain dcc1, active compounds read low 1.01 | locus YCL029C, strain bik1, active compounds read low 1.02 | locus YCL061C, strain MRC1, active compounds read low 0.988 | locus YCL069W, strain vba3, active compounds read low 0.998 | locus YCR088W, strain abp1, active compounds read low 0.988 | locus YDL005C, strain med2, active compounds read low 0.981 | locus YDL035C, strain GPR1, active compounds read low 1.03 | locus YDL040C, strain nat1, active compounds read low 0.975 | locus YDL074C, strain BRE1, active compounds read low 1.04 | locus YDL101C, strain DUN1, active compounds read low 1.01 | locus YDL134C, strain PPH21, active compounds read low 1.02 | locus YDL185W, strain tfp1, active compounds read low 1.03 | locus YDL192W, strain arf1, active compounds read low 1.05 | locus YDR001C, strain nth1, active compounds read low 0.993 | locus YDR069C, strain doa4, active compounds read low 0.987 | locus YDR101C, strain arx1, active compounds read low 1.02 | locus YDR137W, strain rgp1, active compounds read low 1.01 | locus YDR159W, strain sac3, active compounds read low 0.993 | locus YDR162C, strain NBP2, active compounds read low 1.02 | locus YDR195W, strain ref2 0.943 | locus YDR297W, strain sur2, active compounds read low 0.99 | locus YDR318W, strain mcm21, active compounds read low 1.03 | locus YDR334W, strain swr1, active compounds read low 0.988 | locus YDR335W, strain msn5, active compounds read low 1 | locus YDR388W, active compounds read low 1.03 | locus YDR392W, strain spt3, active compounds read low 0.958 | locus YDR502C, strain sam2, active compounds read low 1.02 | locus YEL003W, strain gim4, active compounds read low 0.988 | locus YEL037C, strain rad23, active compounds read low 0.996 | locus YEL061C, strain CIN8 (second series), active compounds read low 0.992 | locus YEL061C, strain CIN8, active compounds read low 1.01 | locus YER015W, strain faa2, active compounds read low 0.995 | locus YER016W, strain bim1, active compounds read low 0.994 | locus YER110C, active compounds read low 1.03 | locus YER111C, strain swi4, active compounds read low 0.979 | locus YER155C, strain BEM2 (second series), active compounds read low 0.97 | locus YER155C, strain BEM2, active compounds read low 0.992 | locus YER167W, strain BCK2, active compounds read low 1.02 | locus YFR010W, strain ubp6, active compounds read low 0.986 | locus YGL078C, strain dbp3, active compounds read low 1.02 | locus YGL086W, strain mad1, active compounds read low 1.01 | locus YGL167C, strain pmr1, active compounds read low 0.989 | locus YGL173C, strain kem1, active compounds read low 0.99 | locus YGL227W, strain vid30, active compounds read low 0.978 | locus YGL240W, strain doc1, active compounds read low 0.969 | locus YGL248W, strain PDE1, active compounds read low 1.02 | locus YGL253W, strain hxk2, active compounds read low 0.995 | locus YGR078C, strain PAC10, active compounds read low 1.03 | locus YGR135W, strain pre9, active compounds read low 1.02 | locus YGR252W, strain gcn5, active compounds read low 1.03 | locus YHR013C, strain ard1, active compounds read low 0.997 | locus YHR027C, strain rpn1, active compounds read low 0.997 | locus YHR030C, strain SLT2, active compounds read low 1.01 and 0.967 | locus YHR079C, strain IRE1 (second series), active compounds read low 1.02 | locus YHR079C, strain IRE1, active compounds read low 0.974 | locus YHR094C, strain hxt1, active compounds read low 1.01 | locus YHR129C, strain ARP1, active compounds read low 1.02 | locus YHR142W, strain chs7, active compounds read low 1.01 | locus YHR200W, strain rpn10, active compounds read low 1.03 | locus YIL066C, strain RNR3, active compounds read low 1.04 | locus YIL073C, strain SPO22, active compounds read low 1.1 | locus YIL125W, strain kgd1, active compounds read low 1.01 | locus YIR030C, strain dcg1, active compounds read low 1.02 | locus YJL092W, strain hpr5, active compounds read low 0.998 | locus YJL095W, strain BCK1 (second series), active compounds read low 1.01 | locus YJL095W, strain BCK1, active compounds read low 1.03 and 0.973 | locus YJL115W, strain asf1, active compounds read low 1 | locus YJL129C, strain trk1, active compounds read low 0.998 | locus YJL134W, strain LCB3, active compounds read low 1.01 | locus YJL154C, strain vps35, active compounds read low 1 | locus YJL164C, strain tpk1, active compounds read low 1.01 | locus YJL166W, strain qcr8, active compounds read low 0.993 | locus YJL168C, strain set2, active compounds read low 1.02 | locus YJL187C, strain SWE1 (second series), active compounds read low 1.02 | locus YJL187C, strain SWE1, active compounds read low 0.997 | locus YJR043C, strain POL32, active compounds read low 1.03
